Experimental data: the supplement of paper PMC10849652
About 8,800 targets were measured; listed, in parts, are those with a hit and a random draw of the rest. About 0.5% of all pairs of compound and target were hits.

Assays:
Test in all cases: log2 fold change, soluble protein after heating vs DMSO (PISA); higher = thermal stabilisation; K562 lysate, 10 uM; active = over 0.2 and 3.5 SD of the protein, either way, in both replicates (recomputed)
[1] = compound: C1=CC=C(C=C1)[C@H](COC2=CC3=C(C=C2)NC(=O)N3)NC(=O)C4=CC=CN(C4=O)CC5=CC(=C(C=C5)F)F
Summary of the method: (§1)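 Following dounce homogenisation of K562 pellets in PBS pH 7.4 with 1 mM MgCl2, crude extract at 1 mg/mL protein was incubated for 30 min with 10 μM compound. Aliquots were then heated for 3 min over 48°C-58°C and pooled, NP-40 was added to 0.5% at 4°C, and soluble protein was recovered as the supernatant at 21,000xg for 90 min. Channel-sum-equalised TMTpro 16plex LC-MS/MS quantified this protein. Each value, from duplicates, is a log-two fold change in thermal stability relative to solvent controls.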

[2] = compound: CC1=C(SC2=C1C(=N[C@H](C3=NN=C(N32)C)CC(=O)N)C4=CC=C(C=C4)Cl)C
Summary of the method: as §1

[3] = compound: CC1=C2C(=CC=C1)N=C(N(C2=O)C3=CC=CC=C3C)CN4C=NC5=C(N=CN=C54)N
Summary of the method: as §1

[4] = compound: Cc1sc2c(c1C)C(c1ccc(Cl)cc1)=N[C@@H](CC(=O)OC(C)(C)C)c1nnc(C)n1-2
Summary of the method: as §1

[5] = compound: c1ccc([C@@H]2C[C@H]2NC2CCNCC2)cc1
Summary of the method: as §1

Measured: log2 fold change

UPF3B (UniProt Q9BZI7)
UniProt Q9BZI7, sequence (Q9BZI7 whole entry, looked up): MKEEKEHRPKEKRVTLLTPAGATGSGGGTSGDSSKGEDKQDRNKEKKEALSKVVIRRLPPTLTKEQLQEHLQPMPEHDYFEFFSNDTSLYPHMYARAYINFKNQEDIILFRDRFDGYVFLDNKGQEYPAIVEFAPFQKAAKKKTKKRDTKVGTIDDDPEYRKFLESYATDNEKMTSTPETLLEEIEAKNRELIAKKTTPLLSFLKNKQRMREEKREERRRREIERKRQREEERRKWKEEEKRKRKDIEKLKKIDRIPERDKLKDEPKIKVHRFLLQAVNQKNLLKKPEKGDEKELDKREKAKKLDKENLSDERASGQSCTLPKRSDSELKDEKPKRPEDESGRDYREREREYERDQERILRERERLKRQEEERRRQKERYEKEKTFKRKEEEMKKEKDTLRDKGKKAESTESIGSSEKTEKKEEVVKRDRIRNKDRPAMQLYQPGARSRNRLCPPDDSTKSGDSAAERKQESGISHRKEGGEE
inactive: [1] 0.031 | [2] -0.008 | [3] -0.043 | [4] 0.022 | [5] -0.097

UTRN isoform 2 (UniProt P46939)
UniProt P46939, sequence (P46939 whole entry, looked up): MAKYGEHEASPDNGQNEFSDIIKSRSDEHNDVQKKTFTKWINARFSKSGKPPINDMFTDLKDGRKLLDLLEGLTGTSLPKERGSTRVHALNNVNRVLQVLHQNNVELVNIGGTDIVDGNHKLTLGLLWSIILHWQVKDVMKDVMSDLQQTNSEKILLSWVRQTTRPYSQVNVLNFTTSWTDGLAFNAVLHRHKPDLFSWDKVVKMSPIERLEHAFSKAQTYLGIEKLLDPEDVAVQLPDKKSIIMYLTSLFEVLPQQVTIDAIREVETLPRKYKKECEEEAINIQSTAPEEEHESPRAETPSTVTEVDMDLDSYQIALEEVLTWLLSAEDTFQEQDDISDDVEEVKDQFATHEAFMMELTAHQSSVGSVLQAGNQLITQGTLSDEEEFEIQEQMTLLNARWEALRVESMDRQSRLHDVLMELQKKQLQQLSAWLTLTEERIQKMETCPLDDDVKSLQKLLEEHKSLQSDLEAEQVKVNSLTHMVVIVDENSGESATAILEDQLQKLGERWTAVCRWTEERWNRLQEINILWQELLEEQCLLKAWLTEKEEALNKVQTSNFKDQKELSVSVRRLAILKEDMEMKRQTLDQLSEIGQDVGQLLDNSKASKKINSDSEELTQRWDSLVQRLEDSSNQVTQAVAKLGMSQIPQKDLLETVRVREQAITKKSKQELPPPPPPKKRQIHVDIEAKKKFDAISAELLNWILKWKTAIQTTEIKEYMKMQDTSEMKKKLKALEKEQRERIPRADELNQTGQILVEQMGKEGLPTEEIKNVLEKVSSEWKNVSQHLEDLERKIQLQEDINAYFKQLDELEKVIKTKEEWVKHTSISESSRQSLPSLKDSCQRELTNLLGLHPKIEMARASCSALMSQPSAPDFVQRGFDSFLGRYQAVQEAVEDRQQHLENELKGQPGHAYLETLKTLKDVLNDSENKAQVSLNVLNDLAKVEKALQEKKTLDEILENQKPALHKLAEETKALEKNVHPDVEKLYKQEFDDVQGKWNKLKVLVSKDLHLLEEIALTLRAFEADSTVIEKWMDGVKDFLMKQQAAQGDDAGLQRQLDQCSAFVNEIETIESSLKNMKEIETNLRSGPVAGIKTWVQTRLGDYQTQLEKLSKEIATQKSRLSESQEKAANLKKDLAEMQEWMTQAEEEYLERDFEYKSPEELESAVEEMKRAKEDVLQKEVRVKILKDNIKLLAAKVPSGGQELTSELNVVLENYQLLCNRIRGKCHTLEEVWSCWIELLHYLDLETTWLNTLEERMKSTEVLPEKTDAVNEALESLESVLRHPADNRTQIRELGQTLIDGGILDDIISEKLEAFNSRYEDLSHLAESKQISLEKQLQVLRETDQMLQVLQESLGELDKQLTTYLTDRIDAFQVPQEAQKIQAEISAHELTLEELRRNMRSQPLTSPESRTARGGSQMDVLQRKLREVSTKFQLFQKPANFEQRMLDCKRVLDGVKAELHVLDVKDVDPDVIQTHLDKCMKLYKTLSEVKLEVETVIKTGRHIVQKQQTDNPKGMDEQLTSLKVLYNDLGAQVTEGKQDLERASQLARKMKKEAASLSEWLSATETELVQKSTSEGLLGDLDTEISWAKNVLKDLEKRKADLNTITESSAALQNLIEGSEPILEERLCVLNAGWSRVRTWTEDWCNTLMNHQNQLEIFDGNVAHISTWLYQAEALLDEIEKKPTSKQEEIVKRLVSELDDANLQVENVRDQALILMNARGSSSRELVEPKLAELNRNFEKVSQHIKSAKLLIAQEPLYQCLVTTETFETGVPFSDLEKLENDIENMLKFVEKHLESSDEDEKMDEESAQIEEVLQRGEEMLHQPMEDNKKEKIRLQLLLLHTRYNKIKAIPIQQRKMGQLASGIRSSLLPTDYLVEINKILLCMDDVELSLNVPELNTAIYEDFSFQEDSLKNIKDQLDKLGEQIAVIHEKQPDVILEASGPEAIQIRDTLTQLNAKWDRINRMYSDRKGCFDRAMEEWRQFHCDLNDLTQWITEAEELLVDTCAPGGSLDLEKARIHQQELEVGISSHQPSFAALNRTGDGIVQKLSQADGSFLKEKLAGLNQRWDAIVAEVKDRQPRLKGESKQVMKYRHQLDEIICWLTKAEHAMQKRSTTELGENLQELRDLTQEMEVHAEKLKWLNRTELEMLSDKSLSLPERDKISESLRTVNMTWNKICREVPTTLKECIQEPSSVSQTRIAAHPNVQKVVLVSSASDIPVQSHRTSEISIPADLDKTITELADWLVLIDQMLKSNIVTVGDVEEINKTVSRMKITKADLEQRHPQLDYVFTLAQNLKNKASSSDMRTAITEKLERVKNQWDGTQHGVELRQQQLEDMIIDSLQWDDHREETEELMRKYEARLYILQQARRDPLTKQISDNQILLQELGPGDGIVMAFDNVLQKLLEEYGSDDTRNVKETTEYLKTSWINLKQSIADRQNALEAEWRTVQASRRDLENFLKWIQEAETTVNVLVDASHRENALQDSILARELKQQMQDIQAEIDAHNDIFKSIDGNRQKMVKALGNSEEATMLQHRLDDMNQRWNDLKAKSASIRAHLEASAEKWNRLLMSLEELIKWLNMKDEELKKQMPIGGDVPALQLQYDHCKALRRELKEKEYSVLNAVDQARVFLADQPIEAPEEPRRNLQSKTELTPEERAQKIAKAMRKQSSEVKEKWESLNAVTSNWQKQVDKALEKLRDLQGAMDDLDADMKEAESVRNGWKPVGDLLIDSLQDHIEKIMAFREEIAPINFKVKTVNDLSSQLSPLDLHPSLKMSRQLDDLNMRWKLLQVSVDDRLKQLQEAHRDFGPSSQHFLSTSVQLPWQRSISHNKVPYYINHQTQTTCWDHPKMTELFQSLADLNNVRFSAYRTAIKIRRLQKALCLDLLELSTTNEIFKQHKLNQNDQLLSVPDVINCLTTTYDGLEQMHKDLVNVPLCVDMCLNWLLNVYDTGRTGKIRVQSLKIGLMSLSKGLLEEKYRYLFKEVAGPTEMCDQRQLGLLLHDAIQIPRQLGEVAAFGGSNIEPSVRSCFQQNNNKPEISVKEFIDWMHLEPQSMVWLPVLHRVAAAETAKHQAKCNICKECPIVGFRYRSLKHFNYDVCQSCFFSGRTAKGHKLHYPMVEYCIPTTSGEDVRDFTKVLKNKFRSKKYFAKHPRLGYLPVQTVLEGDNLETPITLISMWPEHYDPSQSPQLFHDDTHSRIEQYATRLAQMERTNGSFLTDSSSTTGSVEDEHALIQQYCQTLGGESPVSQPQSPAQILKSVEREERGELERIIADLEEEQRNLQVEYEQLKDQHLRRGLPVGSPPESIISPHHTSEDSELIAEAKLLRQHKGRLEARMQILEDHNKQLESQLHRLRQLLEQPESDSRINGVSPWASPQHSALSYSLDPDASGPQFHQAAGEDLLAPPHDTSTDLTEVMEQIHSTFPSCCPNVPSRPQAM
inactive: [1] 0.026 | [2] 0.037 | [5] 0.062

ZKSCAN8 (UniProt Q15776)
UniProt Q15776, sequence (Q15776 whole entry, looked up): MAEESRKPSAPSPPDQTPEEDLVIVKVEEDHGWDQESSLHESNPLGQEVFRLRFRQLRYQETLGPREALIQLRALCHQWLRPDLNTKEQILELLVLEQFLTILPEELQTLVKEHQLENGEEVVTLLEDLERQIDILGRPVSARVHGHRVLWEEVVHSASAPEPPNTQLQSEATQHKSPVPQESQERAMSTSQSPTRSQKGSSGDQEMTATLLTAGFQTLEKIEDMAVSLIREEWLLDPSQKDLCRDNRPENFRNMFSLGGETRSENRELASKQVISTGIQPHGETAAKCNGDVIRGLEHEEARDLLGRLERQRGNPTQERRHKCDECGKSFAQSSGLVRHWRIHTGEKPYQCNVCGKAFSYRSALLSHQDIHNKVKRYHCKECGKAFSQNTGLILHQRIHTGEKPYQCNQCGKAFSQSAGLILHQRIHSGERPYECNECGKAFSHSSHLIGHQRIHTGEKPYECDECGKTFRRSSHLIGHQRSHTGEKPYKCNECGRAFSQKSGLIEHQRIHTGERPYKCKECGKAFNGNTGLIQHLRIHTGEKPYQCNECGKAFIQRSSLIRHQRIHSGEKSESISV
inactive: [3] -0.065 | [4] -0.026
